Laboratory results taken from PubChem BioAssay (NCI).
About 83,000 compounds went through this panel and 20% of them were active in at least one assay; those are over-represented in the sample as a whole.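 Values shown are percent growth following 48 h exposure of cells in 96-well plates to a single concentration of compound; below 10 was considered active.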 The source made the active and inactive calls.

Columns and labels:
Test in all cases: NCI-60 one-dose screen, 48 h (100 = growth as untreated, 0 = no growth, -100 = all killed)
Conditions in all cases: 10 µM unless noted
SR leukemia = test system: SR leukemia
RPMI-8226 leukemia = test system: RPMI-8226 leukemia
OVCAR-8 ovarian = test system: OVCAR-8 ovarian
OVCAR-5 ovarian = test system: OVCAR-5 ovarian
OVCAR-4 ovarian = test system: OVCAR-4 ovarian
SK-OV-3 ovarian = test system: SK-OV-3 ovarian
IGROV1 ovarian = test system: IGROV1 ovarian
OVCAR-3 ovarian = test system: OVCAR-3 ovarian
HS 578T breast = test system: HS 578T breast
NCI/ADR-RES ovarian = test system: NCI/ADR-RES ovarian
T-47D breast = test system: T-47D breast
BT-549 breast = test system: BT-549 breast
MDA-MB-435 melanoma = test system: MDA-MB-435 melanoma
SW-620 colon = test system: SW-620 colon
MCF7 breast = test system: MCF7 breast
HCT-116 colon = test system: HCT-116 colon
HCC-2998 colon = test system: HCC-2998 colon
KM12 colon = test system: KM12 colon

Measured: growth

Cc1c(O)cc(-c2cnc(N/N=C/c3ccccc3)s2)c(O)c1C
inactive: SR leukemia 95.3% | RPMI-8226 leukemia 51.5% | OVCAR-8 ovarian 84.4% | OVCAR-5 ovarian 110% | OVCAR-4 ovarian 63.5% | SK-OV-3 ovarian 102% | IGROV1 ovarian 83.8% | OVCAR-3 ovarian 95.5% | HS 578T breast 91.2% | NCI/ADR-RES ovarian 93.6% | T-47D breast 29.7% | BT-549 breast 72.8% | MDA-MB-435 melanoma 95.5% | SW-620 colon 113% | MCF7 breast 72.3% | HCT-116 colon 96.2% | HCC-2998 colon 131% | KM12 colon 90.7%

COc1ccc(C(=O)C/C(=C\c2ccc(O)c(OC)c2)C(=O)NN)cc1
active: MDA-MB-435 melanoma 9.68%
inactive: SR leukemia 26.9% | RPMI-8226 leukemia 80.3% | OVCAR-8 ovarian 80.7% | OVCAR-5 ovarian 105% | OVCAR-4 ovarian 101% | SK-OV-3 ovarian 79.9% | IGROV1 ovarian 82.6% | OVCAR-3 ovarian 87.6% | HS 578T breast 101% | NCI/ADR-RES ovarian 74.8% | T-47D breast 66.9% | BT-549 breast 63.7% | SW-620 colon 84.1% | MCF7 breast 47.9% | HCT-116 colon 72.2% | HCC-2998 colon 104% | KM12 colon 73.2%

CCOC(=O)c1ccc[nH]1
inactive: SR leukemia 94.8% | RPMI-8226 leukemia 90.5% | OVCAR-8 ovarian 95.9% | OVCAR-5 ovarian 78.9% | OVCAR-4 ovarian 95.5% | SK-OV-3 ovarian 108% | IGROV1 ovarian 90.6% | OVCAR-3 ovarian 115% | HS 578T breast 95% | NCI/ADR-RES ovarian 95.2% | T-47D breast 93.3% | BT-549 breast 77.5% | MDA-MB-435 melanoma 105% | SW-620 colon 113% | MCF7 breast 92.6% | HCT-116 colon 94.5% | HCC-2998 colon 88.1% | KM12 colon 108%

COc1cccc(CNc2c3ccccc3nc3ccccc23)c1OC
inactive: SR leukemia 17.5% | RPMI-8226 leukemia 17% | OVCAR-8 ovarian 39.2% | OVCAR-5 ovarian 43% | OVCAR-4 ovarian 36.6% | SK-OV-3 ovarian 66% | IGROV1 ovarian 23.2% | OVCAR-3 ovarian 65.1% | HS 578T breast 64.3% | NCI/ADR-RES ovarian 33.2% | T-47D breast 47.5% | BT-549 breast 59.7% | MDA-MB-435 melanoma 46.3% | SW-620 colon 25.4% | MCF7 breast 10.1% | HCT-116 colon 11.8% | HCC-2998 colon 38.3% | KM12 colon 52.4%

O=C(OCc1ccc2c(Cl)cc(Cl)c(O)c2n1)N1CCN(C(=O)c2cc3ccccc3[nH]2)CC1
active: NCI/ADR-RES ovarian 7.03%
inactive: SR leukemia 25.3% | RPMI-8226 leukemia 40.6% | OVCAR-8 ovarian 23.8% | OVCAR-5 ovarian 41.3% | OVCAR-4 ovarian 19.6% | SK-OV-3 ovarian 31.2% | IGROV1 ovarian 18.5% | OVCAR-3 ovarian 30.6% | HS 578T breast 43.5% | T-47D breast 23.5% | BT-549 breast 50.6% | MDA-MB-435 melanoma 39.1% | SW-620 colon 25.8% | MCF7 breast 25.3% | HCT-116 colon 20.3% | HCC-2998 colon 55% | KM12 colon 20.7%

N#CSc1c[nH]c2ccc(/C=C/C(=O)/C=C(O)/C=C/c3ccc4[nH]cc(SC#N)c4c3)cc12
active: SR leukemia 2.57% | RPMI-8226 leukemia 3.93% | OVCAR-8 ovarian 9.71% | IGROV1 ovarian 3.73% | MDA-MB-435 melanoma -2.07% | SW-620 colon 9.56% | HCT-116 colon 9.39%
inactive: OVCAR-5 ovarian 67.4% | OVCAR-4 ovarian 18.6% | SK-OV-3 ovarian 100% | OVCAR-3 ovarian 18.3% | HS 578T breast 51.7% | NCI/ADR-RES ovarian 46.4% | T-47D breast 19.4% | BT-549 breast 15.7% | MCF7 breast 10.5% | HCC-2998 colon 46.3% | KM12 colon 24.9%

COc1ccc2c(c1)oc1c(C)c3c(c(C)c12)C(=O)N(CCOS(C)(=O)=O)C3=O
inactive: SR leukemia 65.8% | RPMI-8226 leukemia 94% | OVCAR-8 ovarian 103% | OVCAR-5 ovarian 91.6% | OVCAR-4 ovarian 100% | SK-OV-3 ovarian 120% | IGROV1 ovarian 88.4% | OVCAR-3 ovarian 118% | HS 578T breast 109% | NCI/ADR-RES ovarian 97.7% | T-47D breast 103% | BT-549 breast 90% | MDA-MB-435 melanoma 94.9% | SW-620 colon 94.2% | MCF7 breast 73.7% | HCT-116 colon 94.1% | HCC-2998 colon 100% | KM12 colon 107%

CCCC(O)Cn1ncc(C(=O)OCC)c1NC(=O)NCc1cccc(C(F)(F)F)c1 (stereo not drawn)
inactive: SR leukemia 76.1% | RPMI-8226 leukemia 47.9% | OVCAR-8 ovarian 102% | OVCAR-5 ovarian 107% | OVCAR-4 ovarian 104% | SK-OV-3 ovarian 84.8% | IGROV1 ovarian 83.8% | OVCAR-3 ovarian 100% | HS 578T breast 107% | NCI/ADR-RES ovarian 86.4% | T-47D breast 73.2% | BT-549 breast 77.8% | MDA-MB-435 melanoma 103% | SW-620 colon 106% | MCF7 breast 97.6% | HCT-116 colon 61.4% | HCC-2998 colon 85.3% | KM12 colon 103%

Cc1nc(N/N=C/c2cn(-c3ccccc3)nc2-c2cc3ccccc3oc2=O)sc1N=Nc1ccccc1
active: MDA-MB-435 melanoma 3.67%
inactive: SR leukemia 29.9% | RPMI-8226 leukemia 89.3% | OVCAR-8 ovarian 103% | OVCAR-5 ovarian 104% | OVCAR-4 ovarian 85.4% | SK-OV-3 ovarian 109% | IGROV1 ovarian 89.1% | OVCAR-3 ovarian 92.1% | HS 578T breast 90.2% | NCI/ADR-RES ovarian 88% | T-47D breast 83.2% | BT-549 breast 78.3% | SW-620 colon 78.8% | MCF7 breast 68.3% | HCT-116 colon 87.4% | HCC-2998 colon 104% | KM12 colon 63.7%

CC/C(=C(\c1ccc(Cl)cc1)c1ccc(OCCN2CCCCC2)cc1)c1ccc(O)cc1
active: SR leukemia -11.2% | RPMI-8226 leukemia 1.63% | T-47D breast 4.66% | MDA-MB-435 melanoma 2.07% | SW-620 colon -35.7% | MCF7 breast 3.41% | HCT-116 colon -56.5%
inactive: OVCAR-8 ovarian 62.6% | OVCAR-5 ovarian 70.4% | OVCAR-4 ovarian 36.7% | SK-OV-3 ovarian 68.1% | IGROV1 ovarian 66.8% | OVCAR-3 ovarian 40.4% | HS 578T breast 46.5% | NCI/ADR-RES ovarian 53.3% | BT-549 breast 58.3% | HCC-2998 colon 37.5% | KM12 colon 17.5%

CCN(CC)CCn1c2ccc(OC)cc2c2sc3cc(O)ccc3c(=O)c21
inactive: RPMI-8226 leukemia 21.2% | OVCAR-8 ovarian 30.7% | OVCAR-5 ovarian 91% | OVCAR-4 ovarian 50.7% | SK-OV-3 ovarian 52.3% | IGROV1 ovarian 26.3% | OVCAR-3 ovarian 38.3% | HS 578T breast 60% | NCI/ADR-RES ovarian 27.6% | T-47D breast 62.5% | BT-549 breast 62.7% | MDA-MB-435 melanoma 48.8% | SW-620 colon 13.3% | HCT-116 colon 14.2% | HCC-2998 colon 28.2% | KM12 colon 24.6%
active: SR leukemia 2.99% | MCF7 breast 9.43%

CN(C)c1ccc(C(=S)c2ccc(N(C)C)cc2)cc1
inactive: SR leukemia 33.2% | RPMI-8226 leukemia 83.1% | OVCAR-8 ovarian 88.5% | OVCAR-5 ovarian 94.8% | OVCAR-4 ovarian 83% | SK-OV-3 ovarian 82.4% | IGROV1 ovarian 59.3% | OVCAR-3 ovarian 80.7% | HS 578T breast 94.1% | NCI/ADR-RES ovarian 28.7% | T-47D breast 74.2% | BT-549 breast 83.5% | SW-620 colon 43.9% | MCF7 breast 46.4% | HCT-116 colon 57.8% | HCC-2998 colon 70.6% | KM12 colon 47.2%
active: MDA-MB-435 melanoma -13.2%

COc1cc2ncnc(Nc3ccc(F)c(Cl)c3)c2cc1OCC(=O)N1CCOCC1
inactive: SR leukemia 89.3% | RPMI-8226 leukemia 91% | OVCAR-8 ovarian 87.2% | OVCAR-5 ovarian 74.1% | OVCAR-4 ovarian 82.7% | SK-OV-3 ovarian 17.4% | IGROV1 ovarian 45.6% | OVCAR-3 ovarian 79.7% | HS 578T breast 96.7% | NCI/ADR-RES ovarian 81.9% | T-47D breast 53.5% | BT-549 breast 98.5% | MDA-MB-435 melanoma 102% | SW-620 colon 102% | MCF7 breast 83.9% | HCT-116 colon 84% | HCC-2998 colon 94.3% | KM12 colon 94.4%

CCOC(=O)C/C(=N\Nc1cc(=O)[nH]c2ccc(OC)cc12)C(=O)OCC
inactive: SR leukemia 67% | RPMI-8226 leukemia 68.5% | OVCAR-8 ovarian 103% | OVCAR-5 ovarian 96.6% | OVCAR-4 ovarian 101% | SK-OV-3 ovarian 121% | IGROV1 ovarian 92.4% | OVCAR-3 ovarian 109% | HS 578T breast 91.8% | NCI/ADR-RES ovarian 103% | T-47D breast 101% | BT-549 breast 110% | MDA-MB-435 melanoma 99% | SW-620 colon 90.3% | MCF7 breast 87.9% | HCT-116 colon 101% | HCC-2998 colon 101% | KM12 colon 99.2%

CS(=O)(=O)c1ccc(-c2nc3ccccc3n2CC(=O)N/N=C/c2ccccc2)cc1
inactive: SR leukemia 99.1% | RPMI-8226 leukemia 108% | OVCAR-8 ovarian 112% | OVCAR-5 ovarian 98.5% | OVCAR-4 ovarian 116% | SK-OV-3 ovarian 93.2% | IGROV1 ovarian 99.7% | OVCAR-3 ovarian 105% | HS 578T breast 102% | NCI/ADR-RES ovarian 105% | T-47D breast 82.4% | BT-549 breast 95.9% | MDA-MB-435 melanoma 97.2% | SW-620 colon 103% | MCF7 breast 89.3% | HCT-116 colon 81% | HCC-2998 colon 98.9% | KM12 colon 107%

CCN(CC)CCN1C(=O)c2c(c3c4ccccc4[nH]c3c3ccc4ccccc4c23)C1=O
inactive: SK-OV-3 ovarian 83.1% | IGROV1 ovarian 76.1% | OVCAR-3 ovarian 109% | HS 578T breast 87.4% | T-47D breast 48.7% | BT-549 breast 84.5% | HCT-116 colon 29.2% | HCC-2998 colon 85.5%
active: SR leukemia -22.5% | RPMI-8226 leukemia -33.1% | OVCAR-8 ovarian -29.1% | OVCAR-5 ovarian -85.8% | OVCAR-4 ovarian -79.5% | NCI/ADR-RES ovarian -40.9% | MDA-MB-435 melanoma -84.8% | SW-620 colon 4.79% | MCF7 breast -50.8% | KM12 colon -15.8%
